Reference: the supplement of paper PMC10849652
Targets with a hit are over-represented here; the source holds about 7,900 in all. About 0.6% of all pairs of compound and target were hits. Values without a mark were called inactive.

Experiments:
Test in all cases: log2 fold change, soluble protein after heating vs DMSO (PISA); higher = thermal stabilisation; K562 cells, 10 uM, 30 min; active = over 0.2 and 3.5 SD of the protein, either way, in both replicates (recomputed)
[1] = compound: CN1CCN(CCOc2cc(OC3CCOCC3)c3c(Nc4c(Cl)ccc5c4OCO5)ncnc3c2)CC1 [saracatinib]
Outline: (§1)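 Quantification of soluble protein used TMTpro 16plex LC-MS/MS, with channel sums equalised. Samples were the supernatant after 21,000xg for 90 min of pooled aliquots from K562 cells (2×10^6 cells/mL) treated with 10 μM compound for 30 min, heated for 3 min over 48°C-58°C, and extracted in PBS with 0.5% NP-40 at 4°C. Values, from duplicates, describe thermal stability against control samples on a log2 fold-change scale.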

[2] = compound: CN1CCN(c2nc(C3=C(c4c[nH]c5ccccc45)C(=O)NC3=O)c3ccccc3n2)CC1 [sotrastaurin]
Outline: as §1

[3] = compound: CN1CC[C@H](c2c(O)cc(O)c3c(=O)cc(-c4ccccc4Cl)oc23)[C@H](O)C1 [alvocidib]
Outline: as §1

[4] = compound: CN1CCc2c(c3ccccc3n2Cc2ccc(C(=O)NO)cc2)C1 [Tubastatin A]
Outline: as §1

[5] = compound: CNC(=O)C1=CC=CC=C1NC2=NC(=NC=C2Cl)NC3=C(C=C(C=C3)N4CCOCC4)OC
Outline: as §1

[6] = compound: CNC(=O)c1ccc(Nc2ncc(C(F)(F)F)c(NCc3nccnc3N(C)S(C)(=O)=O)n2)cc1 [defactinib]
Outline: as §1

[7] = compound: CNCc1ccc(-c2[nH]c3cc(F)cc4c3c2CCNC4=O)cc1 [rucaparib]
Outline: as §1

[8] = compound: CNc1nc(-c2ccc3c(N)n[nH]c3c2)cc(N2C[C@@H](C(=O)NC3CCCCC3)CC[C@H]2C)n1
Outline: as §1

[9] = compound: COC(=O)N[C@@H](C)CNc1nccc(-c2cn(C(C)C)nc2-c2cc(Cl)cc(NS(C)(=O)=O)c2F)n1 [encorafenib]
Outline: as §1

[10] = compound: COC(=O)[C@H](CCSC)NC(=O)C1=C(C=C(C=C1)NC[C@H](CS)N)C2=CC=CC=C2
Outline: as §1

Chain of UniProt Q9NR46 (Q9NR46 whole entry, looked up): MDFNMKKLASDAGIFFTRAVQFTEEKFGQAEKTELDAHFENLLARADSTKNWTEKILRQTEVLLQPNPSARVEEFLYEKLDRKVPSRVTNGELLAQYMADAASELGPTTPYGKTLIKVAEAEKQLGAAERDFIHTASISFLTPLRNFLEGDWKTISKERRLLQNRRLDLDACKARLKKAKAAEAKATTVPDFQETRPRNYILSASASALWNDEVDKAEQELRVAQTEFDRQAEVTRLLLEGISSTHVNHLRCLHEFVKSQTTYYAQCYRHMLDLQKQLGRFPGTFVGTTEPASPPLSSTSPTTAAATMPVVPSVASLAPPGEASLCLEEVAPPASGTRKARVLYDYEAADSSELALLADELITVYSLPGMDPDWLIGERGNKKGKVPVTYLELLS
Chain of UniProt Q8N5L8 (Q8N5L8 whole entry, looked up): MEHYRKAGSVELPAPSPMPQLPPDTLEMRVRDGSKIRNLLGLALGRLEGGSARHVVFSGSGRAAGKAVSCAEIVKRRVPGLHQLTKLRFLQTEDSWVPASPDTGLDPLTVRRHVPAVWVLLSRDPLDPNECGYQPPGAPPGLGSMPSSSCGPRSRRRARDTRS
Chain of UniProt Q9Y6Y8 (Q9Y6Y8 whole entry, looked up): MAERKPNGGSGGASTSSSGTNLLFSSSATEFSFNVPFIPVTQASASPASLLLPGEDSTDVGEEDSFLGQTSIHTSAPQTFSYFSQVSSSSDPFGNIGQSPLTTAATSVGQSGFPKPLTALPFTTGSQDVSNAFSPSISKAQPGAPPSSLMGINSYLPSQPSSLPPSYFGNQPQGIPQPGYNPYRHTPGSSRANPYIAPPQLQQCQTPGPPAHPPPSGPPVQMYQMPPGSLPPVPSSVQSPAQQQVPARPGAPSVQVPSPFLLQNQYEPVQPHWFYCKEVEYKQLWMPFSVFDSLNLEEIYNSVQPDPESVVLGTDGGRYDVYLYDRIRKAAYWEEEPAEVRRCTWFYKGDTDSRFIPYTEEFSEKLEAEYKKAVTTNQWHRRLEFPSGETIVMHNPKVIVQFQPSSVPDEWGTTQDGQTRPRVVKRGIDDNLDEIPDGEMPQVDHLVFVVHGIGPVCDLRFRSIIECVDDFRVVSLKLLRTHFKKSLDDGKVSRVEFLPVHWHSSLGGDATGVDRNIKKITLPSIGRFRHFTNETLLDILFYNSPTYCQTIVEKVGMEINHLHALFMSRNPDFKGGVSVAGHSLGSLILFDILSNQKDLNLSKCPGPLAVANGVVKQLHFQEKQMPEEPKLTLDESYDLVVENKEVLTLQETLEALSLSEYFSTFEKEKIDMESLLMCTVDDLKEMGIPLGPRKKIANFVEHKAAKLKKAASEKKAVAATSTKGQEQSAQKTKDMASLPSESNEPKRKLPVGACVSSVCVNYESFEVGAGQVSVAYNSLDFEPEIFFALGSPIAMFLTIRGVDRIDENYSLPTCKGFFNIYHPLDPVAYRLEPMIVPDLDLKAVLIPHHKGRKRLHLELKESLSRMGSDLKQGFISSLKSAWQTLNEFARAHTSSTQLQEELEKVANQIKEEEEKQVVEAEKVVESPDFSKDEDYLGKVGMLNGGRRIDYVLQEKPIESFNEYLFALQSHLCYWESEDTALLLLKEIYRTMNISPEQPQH
Chain of UniProt P06400 (P06400 whole entry, looked up): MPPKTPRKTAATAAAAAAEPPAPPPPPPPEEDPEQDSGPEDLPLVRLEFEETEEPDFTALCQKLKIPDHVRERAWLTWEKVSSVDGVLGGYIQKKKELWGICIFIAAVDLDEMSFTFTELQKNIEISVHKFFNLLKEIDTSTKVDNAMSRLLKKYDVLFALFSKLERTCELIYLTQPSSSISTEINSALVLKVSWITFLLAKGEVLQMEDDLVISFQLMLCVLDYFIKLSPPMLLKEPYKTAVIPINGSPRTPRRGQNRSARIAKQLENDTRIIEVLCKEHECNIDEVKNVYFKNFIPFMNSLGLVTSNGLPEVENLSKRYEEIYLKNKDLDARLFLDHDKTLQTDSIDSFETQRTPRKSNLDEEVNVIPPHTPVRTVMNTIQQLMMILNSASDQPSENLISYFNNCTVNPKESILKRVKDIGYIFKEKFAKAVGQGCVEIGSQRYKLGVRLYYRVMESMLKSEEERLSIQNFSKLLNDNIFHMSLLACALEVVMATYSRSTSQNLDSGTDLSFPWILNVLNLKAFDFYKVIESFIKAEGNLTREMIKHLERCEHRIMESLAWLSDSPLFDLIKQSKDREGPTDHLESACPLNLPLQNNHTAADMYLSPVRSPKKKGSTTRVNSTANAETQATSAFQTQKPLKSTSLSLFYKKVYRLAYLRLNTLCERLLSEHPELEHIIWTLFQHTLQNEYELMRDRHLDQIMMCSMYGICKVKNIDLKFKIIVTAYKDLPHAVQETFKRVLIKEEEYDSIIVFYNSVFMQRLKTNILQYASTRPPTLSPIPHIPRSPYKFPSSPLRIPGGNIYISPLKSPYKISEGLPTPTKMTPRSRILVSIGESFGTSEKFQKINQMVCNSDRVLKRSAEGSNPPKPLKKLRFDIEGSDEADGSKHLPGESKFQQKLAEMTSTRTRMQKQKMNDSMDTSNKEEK
Chain of UniProt Q8TDY2 (Q8TDY2 whole entry, looked up): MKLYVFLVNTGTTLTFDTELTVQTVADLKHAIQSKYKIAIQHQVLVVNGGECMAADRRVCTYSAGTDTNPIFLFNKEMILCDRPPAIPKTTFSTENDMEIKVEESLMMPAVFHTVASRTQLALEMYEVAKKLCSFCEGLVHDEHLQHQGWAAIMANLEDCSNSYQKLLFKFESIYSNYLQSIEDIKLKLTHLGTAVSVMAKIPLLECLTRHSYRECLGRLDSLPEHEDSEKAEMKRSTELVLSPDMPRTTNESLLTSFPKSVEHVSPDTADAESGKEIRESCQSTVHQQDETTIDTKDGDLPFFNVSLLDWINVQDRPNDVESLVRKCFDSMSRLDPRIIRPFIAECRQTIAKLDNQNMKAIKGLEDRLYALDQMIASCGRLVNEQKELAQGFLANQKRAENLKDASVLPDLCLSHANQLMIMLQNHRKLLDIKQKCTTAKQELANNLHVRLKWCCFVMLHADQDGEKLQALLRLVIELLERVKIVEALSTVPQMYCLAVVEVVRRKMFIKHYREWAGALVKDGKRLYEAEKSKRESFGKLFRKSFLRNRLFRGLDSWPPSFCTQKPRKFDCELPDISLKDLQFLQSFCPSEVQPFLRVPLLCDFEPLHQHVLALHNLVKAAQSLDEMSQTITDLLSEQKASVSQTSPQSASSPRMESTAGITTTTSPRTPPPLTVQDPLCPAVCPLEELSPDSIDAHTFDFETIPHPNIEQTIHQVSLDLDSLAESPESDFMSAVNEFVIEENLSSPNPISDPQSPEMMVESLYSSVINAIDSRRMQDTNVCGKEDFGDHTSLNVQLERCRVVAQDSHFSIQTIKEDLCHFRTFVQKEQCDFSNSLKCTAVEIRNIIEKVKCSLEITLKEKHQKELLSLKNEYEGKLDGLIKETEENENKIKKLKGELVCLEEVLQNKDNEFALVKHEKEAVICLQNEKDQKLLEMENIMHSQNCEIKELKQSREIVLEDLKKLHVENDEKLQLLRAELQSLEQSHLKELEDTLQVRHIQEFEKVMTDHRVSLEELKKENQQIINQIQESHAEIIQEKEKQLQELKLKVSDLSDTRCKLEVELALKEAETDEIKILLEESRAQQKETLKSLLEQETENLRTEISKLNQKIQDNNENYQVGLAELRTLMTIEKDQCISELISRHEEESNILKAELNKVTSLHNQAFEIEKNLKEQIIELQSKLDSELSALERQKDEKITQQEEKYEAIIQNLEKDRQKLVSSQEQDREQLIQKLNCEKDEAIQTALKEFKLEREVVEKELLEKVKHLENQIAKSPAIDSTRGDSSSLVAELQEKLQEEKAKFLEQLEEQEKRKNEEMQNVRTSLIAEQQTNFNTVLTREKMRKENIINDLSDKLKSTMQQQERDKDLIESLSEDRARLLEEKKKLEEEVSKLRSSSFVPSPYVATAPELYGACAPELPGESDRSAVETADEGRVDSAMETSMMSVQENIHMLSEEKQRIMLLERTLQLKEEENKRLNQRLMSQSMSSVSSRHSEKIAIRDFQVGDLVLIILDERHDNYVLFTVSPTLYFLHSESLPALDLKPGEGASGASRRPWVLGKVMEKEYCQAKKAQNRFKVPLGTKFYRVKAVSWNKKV
Chain of UniProt Q15050 (Q15050 whole entry, looked up): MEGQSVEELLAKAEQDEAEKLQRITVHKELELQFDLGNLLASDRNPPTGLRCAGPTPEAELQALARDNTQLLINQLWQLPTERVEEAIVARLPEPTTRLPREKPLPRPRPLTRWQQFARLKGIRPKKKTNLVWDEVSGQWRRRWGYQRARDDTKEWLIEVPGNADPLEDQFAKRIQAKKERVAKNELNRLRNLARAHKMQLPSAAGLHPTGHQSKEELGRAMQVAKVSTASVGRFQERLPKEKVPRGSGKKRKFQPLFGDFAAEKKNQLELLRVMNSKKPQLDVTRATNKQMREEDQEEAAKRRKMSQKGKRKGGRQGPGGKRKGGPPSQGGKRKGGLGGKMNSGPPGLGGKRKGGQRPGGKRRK
Chain of UniProt Q9BVS4 (Q9BVS4 whole entry, looked up): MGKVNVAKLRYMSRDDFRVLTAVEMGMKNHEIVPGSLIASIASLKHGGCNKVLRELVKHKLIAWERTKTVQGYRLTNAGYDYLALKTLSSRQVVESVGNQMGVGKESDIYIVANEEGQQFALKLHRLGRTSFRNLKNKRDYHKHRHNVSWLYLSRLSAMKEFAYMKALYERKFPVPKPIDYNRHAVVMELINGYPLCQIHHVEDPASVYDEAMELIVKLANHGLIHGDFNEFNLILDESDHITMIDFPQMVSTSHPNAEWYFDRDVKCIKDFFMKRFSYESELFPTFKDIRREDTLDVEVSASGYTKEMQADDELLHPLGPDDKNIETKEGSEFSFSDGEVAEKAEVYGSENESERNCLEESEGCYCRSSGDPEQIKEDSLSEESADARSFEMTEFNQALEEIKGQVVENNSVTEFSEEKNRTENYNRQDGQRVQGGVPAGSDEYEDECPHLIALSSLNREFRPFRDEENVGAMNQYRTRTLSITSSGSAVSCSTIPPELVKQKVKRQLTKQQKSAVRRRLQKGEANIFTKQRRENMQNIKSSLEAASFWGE

Target	log2 fold change [1]	log2 fold change [2]	log2 fold change [3]	log2 fold change [4]	log2 fold change [5]	log2 fold change [6]	log2 fold change [7]	log2 fold change [8]	log2 fold change [9]	log2 fold change [10]
RPP25L (UniProt Q8N5L8)	-0.079	-0.087	0.061	0.026	0.062	0.002	-0.032	-0.158	0.014	0.058
RPS19 (UniProt P39019)	-0.024	0.001	0.178	0.089	0.07	0.167	0.136	0.064	0.028	-0.004
RPS20 isoform 2 (UniProt P60866)	-0.1	0.019	0.196	0.054	0.066	0.216	0.093	-0.009	0.041	0.001
RIOK3 (UniProt O14730)	0.029	-0.006	-0.002	0.012	-0.029	-0.01	-0.132	-0.039	-0.02	-0.002
RB1 (UniProt P06400)	0.026	-0.038	-0.885 (active)	0.061	0.026	-0.176	-0.195	0.016	0.006	0.019
RAC1 (UniProt P63000)	0.097	-0.041	-0.031	0.057	-0.009	-0.012	0.075	0.043	-0.064	-0.037
RETSAT (UniProt Q6NUM9)	-0.088	0.054	0.03	0.185	0.02	-0.05	-0.001	-0.014	0.012	-0.075
RDH11 (UniProt Q8TC12)	-0.121	-0.019	-0.028	0.003	0.136	0.001	0.113	0.019	0.094	-0.086
RPS6KA2 isoform 2 (UniProt Q15349)	0	-0.049	-0.019	-0.01	-0.422 (active)	-0.209	-0.049	-0.08	0.014	-0.009
RRS1 (UniProt Q15050)	-0.079	-0.001	0.302	0.071	0.009	0.688	0.488	0.109	0.166	0.047
RAD51 (UniProt Q06609)	-0.013	0.004	-0.002	0.099	0.337 (active)	0.027	-0.035	-0.011	0.005	-0.041
SH3GLB2 (UniProt Q9NR46)	-0.059	-0.08	-0.13	0.024	-0.048	-0.148	0.042	-0.02	0.029	-0.086
RIOK2 (UniProt Q9BVS4)	-0.073	0.033	0.169	0.067	0.195	0.138	0.014	0.069	0.05	-0.009
SEC23IP (UniProt Q9Y6Y8)	-0.097	-0.048	-0.157	0.043	-0.092	-0.156	-0.019	-0.045	0.058	0.025
RB1CC1 (UniProt Q8TDY2)	-0.065	-0.108	-0.025	0.117	-0.051	-0.042	0.09	0.049	-0.104	-0.025
